The values that follow come from PubChem BioAssay (EPA / NIEHS).

Structures are written as SMILES. Values joined by “and” are separate entries in the source; they are usually repeats but may differ in a detail not shown here. Equal values may be shown once. Some compounds were tested as several samples or in several runs, with calls that do not always agree. Active and inactive are the calls of the source. The calls were made as follows: active = hit-call score of the fitted dose curve at least 0.9, where 1 is the maximum; inactive = score below 0.9.

A short description of test [1]: ATG_GLI_CIS: Attagene CIS-FACTORIAL HepG2 Assay for human Zinc Finger Protein GLI1 (AID 2282945). The note with it: HepG2, Attagene cis-factorial reporter mRNA, GLI element; actives raise or lower the signal. An outline of the steps: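 Bidirectional curve fits relative to DMSO, using reporter mRNA levels from RT-PCR plus capillary electrophoresis. Cells were HepG2 transiently carrying cis-regulated reporter constructs, harvested 24 h after dosing.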

Test [2] has as its target Bile acid receptor (Homo sapiens) (UniProt Q96RI1). As to the kind of experiment: ATG_IR1_CIS: Attagene CIS-FACTORIAL HepG2 Assay for human Nuclear Receptor Subfamily 1 Group H Member 4 (NR1H4), IR1 submotif (AID 2282946). The note with it: IR1 reporter transcription, actives raise or lower the signal. The procedure, abridged: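 HepG2 cells transiently transfected with multiplexed cis-element reporter units read endogenous transcription factor activity. After 24 h compound exposure, reporter mRNA was quantified by RT-PCR, fluorescent labelling, HpaI digestion and capillary electrophoresis; bidirectional fitting versus DMSO baseline.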

Test [3] is described as follows: ATG_GRE_CIS: Attagene CIS-FACTORIAL HepG2 Assay for human Glucocorticoid Response Elements (GRE) (AID 2282947). The note with it: HepG2 GRE cis-reporter, Attagene multiplex mRNA; actives raise or lower the signal. The procedure, abridged:
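Multiplexed cis-reporter mRNA induction, HepG2, 24 h post-dose. RT-PCR, FAM-labelled, HpaI-digested amplicons by CE. Bidirectional fit vs DMSO.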

The nature of test [4]: ATG_ISRE_CIS: Attagene CIS-FACTORIAL HepG2 Assay for human Interferon Regulatory Factor 1 (IRF1) binding to an Interferon-Stimulated Response Element (ISRE) (AID 2282948). The note with it: HepG2 ISRE cis-reporter (Attagene), mRNA transcription readout; actives raise or lower the signal. The procedure, abridged: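 Endogenous transcription factor activity read as reporter transcript abundance via RT-PCR and capillary electrophoresis. HepG2 cells transiently transfected, 24 h chemical exposure. Gain or loss fitted against DMSO baseline.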

Test [5] is described as follows: ATG_M_32_CIS: Attagene CIS-FACTORIAL HepG2 Assay for M32 Transcription Factor (Internal Marker) (AID 2282949).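 Also: background control marker of the multiplexed CIS panel rather than a real target.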 The following applies: HepG2 Attagene cis-factorial M32 reporter, mRNA; actives raise or lower the signal. An outline of the steps:
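Using DMSO as baseline, bidirectional curve fits were applied to reporter mRNA signals. These came from transiently transfected HepG2 cells exposed for 24 h, with RNA analysed by RT-PCR, FAM primer extension, HpaI digestion and CE.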

Test [6] has as its target Hypoxia-inducible factor 1-alpha (Homo sapiens) (UniProt Q16665). As to the kind of experiment: ATG_HIF1a_CIS: Attagene CIS-FACTORIAL HepG2 Assay for human Hypoxia Inducible Factor 1 (HIF1A) (AID 2282951). The following applies: HepG2 Attagene cis-factorial HIF1a reporter transcription; actives raise or lower the signal. The procedure, abridged:
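Endogenous-TF cis reporter readout, human HepG2 cells, 24 h incubation; mRNA detected via RT-PCR and capillary electrophoresis fluorescence; DMSO-normalised bidirectional fitting.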

Test [7] concerns the target Hepatocyte nuclear factor 6 (Homo sapiens) (UniProt Q9UBC0). As to the kind of experiment: ATG_HNF6_CIS: Attagene CIS-FACTORIAL HepG2 Assay for human Hepatocyte Nuclear Factor 6 (HNF6) (AID 2282952). The following applies: HepG2 Attagene cis-factorial HNF6 reporter transcription; actives raise or lower the signal. An outline of the steps: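 Using cis-element reporters in HepG2 liver cells, the assay tracks endogenous factor-driven transcription 24 h post-dosing. Signal comes from 6-FAM-labelled, HpaI-digested RT-PCR fragments, with gain or loss scored against DMSO.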

For test [8], the target named is Heat shock factor protein 1 (Homo sapiens) (UniProt Q00613). As to the kind of experiment: ATG_HSE_CIS: Attagene CIS-FACTORIAL HepG2 Assay for human Heat Shock Transcription Factor 1 (HSE) (AID 2282953). The note with it: HepG2 HSE cis-reporter, Attagene RNA transcription; actives raise or lower the signal. An outline of the steps: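 After a 24 h incubation with test chemical, transfected HepG2 cells were harvested for RNA; reporter transcripts were measured by RT-PCR and capillary electrophoresis. Values reflect gain or loss of signal relative to DMSO.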
Heat shock factor protein 1 (Homo sapiens), sequence (Q00613 whole entry, looked up): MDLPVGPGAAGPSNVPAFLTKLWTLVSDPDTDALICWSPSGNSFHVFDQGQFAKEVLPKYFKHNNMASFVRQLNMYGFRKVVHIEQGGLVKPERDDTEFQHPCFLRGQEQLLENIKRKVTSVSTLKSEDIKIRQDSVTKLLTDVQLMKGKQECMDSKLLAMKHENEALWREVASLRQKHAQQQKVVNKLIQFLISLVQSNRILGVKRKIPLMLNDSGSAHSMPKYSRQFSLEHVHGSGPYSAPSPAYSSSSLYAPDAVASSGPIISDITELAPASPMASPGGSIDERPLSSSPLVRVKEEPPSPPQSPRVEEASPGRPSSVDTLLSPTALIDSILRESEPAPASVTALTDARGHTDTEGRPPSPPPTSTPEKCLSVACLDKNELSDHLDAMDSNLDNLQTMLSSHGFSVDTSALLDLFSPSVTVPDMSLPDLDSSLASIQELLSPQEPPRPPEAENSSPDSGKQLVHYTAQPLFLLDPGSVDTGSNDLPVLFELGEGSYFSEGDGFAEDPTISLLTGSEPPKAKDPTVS

A short description of test [9]: ATG_MRE_CIS: Attagene CIS-FACTORIAL HepG2 Assay for human Metal Responsive Element (MRE) (AID 2282954). The note with it: HepG2 MRE cis-reporter transcription, Attagene multiplex; actives raise or lower the signal. The procedure, abridged:
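Multiplexed cis-reporter assay in human HepG2 liver cells, 24 h incubation with test chemical. Reporter transcripts measured by RT-PCR and capillary electrophoresis; values from bidirectional curve fitting versus DMSO.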

A short description of test [10]: ATG_PBREM_CIS: Attagene CIS-FACTORIAL HepG2 Assay for human Phenobarbital-responsive Enhancer Module (PBREM) (AID 2282955). The following applies: HepG2 PBREM cis-reporter, Attagene multiplexed transcription; actives raise or lower the signal. An outline of the steps:
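Readout: reporter mRNA, fluorescent RT-PCR fragments separated by capillary electrophoresis. System: HepG2 transiently transfected with cis-regulated reporter units. Exposure: 24 h. Analysis: bidirectional, DMSO baseline.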

The target in test [11] is Paired box protein Pax-6 (Homo sapiens) (UniProt P26367). As to the kind of experiment: ATG_Pax6_CIS: Attagene CIS-FACTORIAL HepG2 Assay for human Paired Box 6 (PAX6) (AID 2282956). The note with it: HepG2 CIS-FACTORIAL PAX6 reporter transcription, RNA readout; actives raise or lower the signal. The procedure, abridged: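 Read-out is reporter transcript level, measured by RT-PCR with fluorescent primer extension and capillary electrophoresis after 24 h dosing of transfected HepG2 cells. Activity in either direction fitted relative to DMSO control.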
Paired box protein Pax-6 (Homo sapiens), sequence (P26367 whole entry, looked up): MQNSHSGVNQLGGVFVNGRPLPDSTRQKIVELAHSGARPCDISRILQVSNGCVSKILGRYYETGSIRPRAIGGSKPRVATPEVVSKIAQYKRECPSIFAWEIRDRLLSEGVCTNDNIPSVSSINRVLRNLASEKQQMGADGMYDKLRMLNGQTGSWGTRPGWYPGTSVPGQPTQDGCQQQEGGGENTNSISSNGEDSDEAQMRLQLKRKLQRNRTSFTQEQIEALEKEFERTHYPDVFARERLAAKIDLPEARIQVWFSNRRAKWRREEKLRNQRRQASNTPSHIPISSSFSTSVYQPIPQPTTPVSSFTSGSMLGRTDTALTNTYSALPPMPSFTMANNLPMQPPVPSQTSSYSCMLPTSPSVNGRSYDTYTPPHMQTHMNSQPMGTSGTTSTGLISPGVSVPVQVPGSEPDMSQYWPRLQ

A short description of test [12]: ATG_PXRE_CIS: Attagene CIS-FACTORIAL HepG2 Assay for human Pregnane X Receptor Element (PXRE) (AID 2282957). The following applies: HepG2 Attagene CIS-FACTORIAL PXRE reporter, mRNA; actives raise or lower the signal. An outline of the steps: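 Using HepG2 transfected with multiple reporter transcription units, endogenous factor-driven transcription was scored as reporter mRNA after 24 h exposure.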

A short description of test [13]: ATG_PPRE_CIS: Attagene CIS-FACTORIAL HepG2 Assay for human Peroxisome Proliferator-activated Response Element (PPRE) (AID 2282958). The following applies: HepG2 PPRE cis-element reporter, Attagene transcription factor profiling; actives raise or lower the signal. An outline of the steps: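 After human HepG2 hepatoma cells were transiently transfected with cis-promoter reporter constructs, they were exposed to test chemicals for 24 hours. Reporter RNA was then reverse-transcribed, PCR-amplified, FAM-labeled, HpaI-digested and quantified by capillary electrophoresis.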

Test [14] can be described thus: ATG_RORE_CIS: Attagene CIS-FACTORIAL HepG2 Assay for human RAR-related Orphan Receptor Element (RORE) (AID 2282959). The note with it: HepG2 Attagene cis-factorial RORE reporter, mRNA; actives raise or lower the signal. The procedure, abridged:
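Measured here: transcript induction of a cis-regulated reporter in HepG2 cells transiently transfected via FuGene 6. After 24 h, RNA was processed by RT-PCR and fluorescent capillary electrophoresis; DMSO defined baseline activity.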

A short description of test [15]: ATG_Sox_CIS: Attagene CIS-FACTORIAL HepG2 Assay for human SRY-box transcription factor (SOX) (AID 2282960). The note with it: HepG2 Attagene cis-factorial SOX reporter, mRNA; actives raise or lower the signal. The procedure, abridged: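 Using transiently transfected HepG2 cells, reporter transcription driven by cis elements was assessed 24 h after dosing. Signal was fluorescence of capillary-separated RT-PCR products, with DMSO defining baseline activity.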

Test [16] concerns the target Transcription factor Sp1 (Homo sapiens) (UniProt P08047). As to the kind of experiment: ATG_Sp1_CIS: Attagene CIS-FACTORIAL HepG2 Assay for human Specificity Protein 1 (Sp1) (AID 2282961). The note with it: HepG2 Sp1 cis-reporter transcription, actives raise or lower the signal. The procedure, abridged:
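After transient transfection of HepG2 cells with cis-promoter reporter units and 24 h chemical treatment, reporter transcripts were quantified by RT-PCR and capillary electrophoresis fluorescence. Gain- and loss-of-signal fitted against DMSO.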

A short description of test [17]: ATG_SREBP_CIS: Attagene CIS-FACTORIAL HepG2 Assay for human Sterol Regulatory Element Binding (SREBP) (AID 2282962). The following applies: HepG2 Attagene cis-factorial SREBP reporter, mRNA; actives raise or lower the signal. An outline of the steps: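 Endogenous SREBP activity read as cis-element-driven reporter transcript in transiently transfected HepG2, 24 h post-dosing; quantified via RT-PCR plus capillary electrophoresis of fluorescent fragments. Gain or loss of signal fitted relative to DMSO baseline.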

Test [18] concerns the target Signal transducer and activator of transcription 3 (Homo sapiens) (UniProt P40763). As to the kind of experiment: ATG_STAT3_CIS: Attagene CIS-FACTORIAL HepG2 Assay for human Signal Transducer and Activator of Transcription 3 (STAT3) (AID 2282963). The note with it: HepG2, Attagene cis-factorial STAT3 reporter transcription; actives raise or lower the signal. The procedure, abridged:
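Cis-factorial format: endogenous transcription factors in HepG2 drive transfected reporter units. After 24 h treatment, reporter RNA was reverse-transcribed, amplified, FAM-labelled and HpaI-digested before CE analysis; activity scored in both directions against DMSO.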

Transcription factor Sp1 (Homo sapiens), sequence (P08047 whole entry, looked up): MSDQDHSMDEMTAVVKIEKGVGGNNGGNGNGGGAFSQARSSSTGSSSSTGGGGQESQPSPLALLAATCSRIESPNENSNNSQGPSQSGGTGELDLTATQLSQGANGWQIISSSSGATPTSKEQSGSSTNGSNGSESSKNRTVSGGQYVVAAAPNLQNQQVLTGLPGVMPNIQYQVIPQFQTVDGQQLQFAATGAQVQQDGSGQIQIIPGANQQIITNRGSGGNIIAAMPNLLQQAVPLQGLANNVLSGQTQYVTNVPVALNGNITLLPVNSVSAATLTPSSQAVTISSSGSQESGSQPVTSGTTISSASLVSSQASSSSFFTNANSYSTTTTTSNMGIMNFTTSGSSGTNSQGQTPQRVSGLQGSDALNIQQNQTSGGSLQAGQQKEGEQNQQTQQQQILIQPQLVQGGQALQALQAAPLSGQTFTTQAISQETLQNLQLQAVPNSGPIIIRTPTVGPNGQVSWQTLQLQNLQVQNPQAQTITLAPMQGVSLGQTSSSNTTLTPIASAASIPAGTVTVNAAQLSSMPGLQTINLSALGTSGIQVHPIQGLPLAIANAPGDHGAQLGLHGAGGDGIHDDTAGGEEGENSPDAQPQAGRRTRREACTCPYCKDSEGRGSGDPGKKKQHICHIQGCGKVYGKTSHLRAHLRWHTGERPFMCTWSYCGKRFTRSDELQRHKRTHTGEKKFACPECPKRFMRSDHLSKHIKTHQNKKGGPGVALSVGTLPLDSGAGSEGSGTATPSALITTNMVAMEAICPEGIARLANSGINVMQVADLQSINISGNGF
Bile acid receptor (Homo sapiens), sequence (Q96RI1 whole entry, looked up): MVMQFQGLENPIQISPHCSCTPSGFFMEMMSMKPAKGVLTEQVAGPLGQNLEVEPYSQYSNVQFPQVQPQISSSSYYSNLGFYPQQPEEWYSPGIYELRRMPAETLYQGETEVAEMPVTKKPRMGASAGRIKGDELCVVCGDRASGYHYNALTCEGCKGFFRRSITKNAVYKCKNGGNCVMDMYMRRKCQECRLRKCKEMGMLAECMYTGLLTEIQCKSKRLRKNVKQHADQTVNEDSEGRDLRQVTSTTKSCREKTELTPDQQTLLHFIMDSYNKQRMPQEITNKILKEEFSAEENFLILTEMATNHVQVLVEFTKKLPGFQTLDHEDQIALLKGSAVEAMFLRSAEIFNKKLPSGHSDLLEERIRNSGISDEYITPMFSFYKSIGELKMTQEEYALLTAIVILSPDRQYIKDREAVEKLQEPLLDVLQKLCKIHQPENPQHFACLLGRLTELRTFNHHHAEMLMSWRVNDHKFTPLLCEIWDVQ
Hypoxia-inducible factor 1-alpha (Homo sapiens), sequence (Q16665 whole entry, looked up): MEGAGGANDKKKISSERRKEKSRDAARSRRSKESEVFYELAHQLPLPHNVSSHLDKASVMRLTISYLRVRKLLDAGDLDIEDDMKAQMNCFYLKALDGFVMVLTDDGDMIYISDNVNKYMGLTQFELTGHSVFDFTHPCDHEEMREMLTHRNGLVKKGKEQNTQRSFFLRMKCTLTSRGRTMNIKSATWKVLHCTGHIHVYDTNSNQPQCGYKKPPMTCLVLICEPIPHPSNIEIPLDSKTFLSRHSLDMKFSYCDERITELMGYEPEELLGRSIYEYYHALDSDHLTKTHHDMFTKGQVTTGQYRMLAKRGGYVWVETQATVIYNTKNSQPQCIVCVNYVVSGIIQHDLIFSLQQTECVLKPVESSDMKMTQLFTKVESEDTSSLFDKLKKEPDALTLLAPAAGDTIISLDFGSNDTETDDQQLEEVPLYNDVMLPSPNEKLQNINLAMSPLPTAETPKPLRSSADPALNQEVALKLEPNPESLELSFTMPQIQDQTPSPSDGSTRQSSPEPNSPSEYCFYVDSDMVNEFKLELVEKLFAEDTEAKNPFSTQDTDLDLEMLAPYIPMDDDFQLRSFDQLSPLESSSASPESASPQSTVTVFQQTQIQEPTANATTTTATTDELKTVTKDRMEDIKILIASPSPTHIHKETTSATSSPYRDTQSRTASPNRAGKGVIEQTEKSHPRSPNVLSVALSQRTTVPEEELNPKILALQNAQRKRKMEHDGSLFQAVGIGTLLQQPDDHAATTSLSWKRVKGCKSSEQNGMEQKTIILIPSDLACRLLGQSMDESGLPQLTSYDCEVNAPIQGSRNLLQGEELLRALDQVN
Hepatocyte nuclear factor 6 (Homo sapiens), sequence (Q9UBC0 whole entry, looked up, the tested form may be a part): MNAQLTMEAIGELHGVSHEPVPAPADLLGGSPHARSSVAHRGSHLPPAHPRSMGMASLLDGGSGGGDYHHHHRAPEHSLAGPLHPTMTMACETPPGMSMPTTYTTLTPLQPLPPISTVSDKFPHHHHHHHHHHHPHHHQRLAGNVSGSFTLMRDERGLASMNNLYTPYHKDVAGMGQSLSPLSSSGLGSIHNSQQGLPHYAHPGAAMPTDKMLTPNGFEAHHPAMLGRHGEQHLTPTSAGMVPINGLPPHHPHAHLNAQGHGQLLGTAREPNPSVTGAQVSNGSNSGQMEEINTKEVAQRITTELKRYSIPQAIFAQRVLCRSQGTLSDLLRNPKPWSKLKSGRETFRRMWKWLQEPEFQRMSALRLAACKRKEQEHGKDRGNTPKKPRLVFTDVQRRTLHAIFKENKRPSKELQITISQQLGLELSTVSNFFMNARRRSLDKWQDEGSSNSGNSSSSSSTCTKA
Signal transducer and activator of transcription 3 (Homo sapiens), sequence (P40763 whole entry, looked up): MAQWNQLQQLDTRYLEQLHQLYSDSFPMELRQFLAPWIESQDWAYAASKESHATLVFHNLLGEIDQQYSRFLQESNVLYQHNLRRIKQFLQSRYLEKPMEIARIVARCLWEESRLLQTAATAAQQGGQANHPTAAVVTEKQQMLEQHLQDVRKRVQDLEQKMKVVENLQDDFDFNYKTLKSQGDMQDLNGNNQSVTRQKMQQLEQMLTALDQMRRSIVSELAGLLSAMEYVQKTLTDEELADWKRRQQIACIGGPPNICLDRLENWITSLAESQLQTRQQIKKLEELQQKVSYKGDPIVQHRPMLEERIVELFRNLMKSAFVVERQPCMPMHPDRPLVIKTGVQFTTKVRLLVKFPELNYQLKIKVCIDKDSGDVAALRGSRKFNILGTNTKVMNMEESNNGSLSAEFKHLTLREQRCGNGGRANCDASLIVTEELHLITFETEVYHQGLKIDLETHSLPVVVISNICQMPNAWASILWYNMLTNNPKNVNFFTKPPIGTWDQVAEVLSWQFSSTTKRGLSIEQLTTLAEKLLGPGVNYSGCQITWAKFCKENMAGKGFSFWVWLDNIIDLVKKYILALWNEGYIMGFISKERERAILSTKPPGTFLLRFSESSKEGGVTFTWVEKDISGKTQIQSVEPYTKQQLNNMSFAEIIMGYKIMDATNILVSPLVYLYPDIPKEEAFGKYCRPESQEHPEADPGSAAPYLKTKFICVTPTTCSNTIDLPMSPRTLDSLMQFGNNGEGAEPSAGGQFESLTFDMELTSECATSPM

Regarding `CCS(=O)(=O)c1cccnc1S(=O)(=O)NC(=O)Nc1nc(OC)cc(OC)n1`, the outcome in test [1], in test [2], in [3], in [4], in test [5] and in test [6] was inactive. Also, the compound was called inactive in test [7], in test [8], in test [9], in test [10], in test [11] and in [12]. Moreover, the outcome in [13], in test [14], in [15], in test [16] and in test [17] was inactive. The AC50 in test [12] was 60.5 µM (active).

Take `Cc1cc(C)nc(NC(=O)NS(=O)(=O)c2ccccc2C(=O)OC2COC2)n1`: the compound was classed as inactive in test [1], in test [2], in [3], in test [4], in test [5] and in test [6]. Further, the call in test [7], in [10], in [11], in [12], in [13] and in [14] was inactive. For the same compound, the compound was classed as inactive in [15], in test [16] and in test [18]. Besides, the AC50 is 76.2 µM (active) in test [8], 80.5 µM (active) in test [9] and 81.9 µM (active) in test [17].

For the compound `CCCN(CCOc1c(Cl)cc(Cl)cc1Cl)C(=O)n1ccnc1`, the compound was classed as inactive in test [1], in test [2], in [3], in test [4], in test [5] and in test [6]. Moreover, the compound was classed as inactive in [7], in test [8], in test [9], in test [10], in test [11] and in test [13]. Moreover, the compound was classed as inactive in test [14], in [15], in [16] and in test [17]. Further, the concentration at half-maximal activity (AC50) in test [8] is 2.61 µM (active); in [9] it was 18.6 µM (active); in [10], 2.92 µM (active); in [12] it was 828 nM (active) and 60.9 µM (active); in test [16], 4.43 µM (active); in test [17] it was 11.1 µM (active).
